# Compounds without any hit were thinned out: in the full panel of roughly 83,000, 20% have a hit.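 The endpoint reported here, percent growth, reads 100 for growth as untreated, 0 for no net growth and -100 for all cells dead.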 Activity calls are given as the source filed them. Rule for the calls: active = growth percent below 10; inactive = the rest.
# Tested on: SN12C renal
# Assay: NCI-60 one-dose screen, 48 h (100 = growth as untreated, 0 = no growth, -100 = all killed)
# Conditions: 10 µM unless noted
row,Structure (SMILES),growth
1,CC(C)(C)N1CCC1CN (configuration not stated),111% (inactive)
2,C=C1C(=O)O[C@H]2[C@H]1CC/C(COC(=O)c1cc3cc(OC)ccc3[nH]1)=C\CC[C@@]1(C)O[C@@H]21,-80.8% (active)
3,CC[C@]1(O)C[C@@H]2CN(CCc3c([nH]c4ccccc34)[C@@](C(=O)OC)(c3cc4c(cc3OC)N(C)[C@H]3[C@@](O)(C(N)=O)[C@H](O)[C@]5(CC)[C@@H]6C[C@@H]6CN6CC[C@]43[C@@H]65)C2)C1,27.6% (inactive)
4,Cc1nn(-c2ccc(F)cc2)c2ncnc(Nc3ccc(NC(=O)Nc4ccc(Cl)c(C(F)(F)F)c4)cc3)c12,27.2% (inactive)
5,O=C(N/N=C/c1ccccc1O)c1ccccc1Nc1ccnc(C(F)(F)F)c1,26.8% (inactive)
6,CC(=O)O[C@H]1[C@@H]2OC(=O)C(CSc3ccccc3)[C@@H]2C[C@H]2O[C@]2(C)CC/C=C(\C)CCC[C@@H]1C (some centres not stated),31.6% (inactive)
7,C#CCOc1ccc2ncnc(N3CCC(NC(=O)CCl)CC3)c2c1,63.6% [8.25 µM] (inactive)
8,CCC(=O)c1ccc(Cl)s1,101% (inactive)
9,O=C1CC[C@H](c2ccc(O)c3c2C(=O)[C@@H]2O[C@@H]2C3=O)c2cccc(O)c21,54.6% (inactive)
10,COc1ccc(S(=O)(=O)N2CC3(COC3)C2)cc1NC(=O)c1[nH]c(C)c2c1CCCCC2=O,54.9% (inactive)
11,O=C1/C(=C/c2ccc3c(c2)OCO3)SC(=S)N1CCc1ccc(O)cc1,92.1% (inactive)
12,Oc1ccccc1-c1nnc(CNc2ccc(Cl)cc2)o1,40.6% (inactive)

# Source: PubChem BioAssay (NCI)
